# Assay results taken from ChEMBL document CHEMBL3988442, “University of Dundee, Small-Polar-MMV Screening Library” (2021).
# Out of some 48,000 compounds screened, about 13,000 (27%) showed an effect of 50% or more. This is one part of the list.
# Test system: Wolbachia pipientis
# Assay: Anti-Wolbachia Cell-Based Screen
# Format: functional
# Design: scale not given: in the data most compounds retested in dose-response had high values
# Details: 5 µM
row,SMILES,Percent Effect
1,Cn1c2ccccc2c2ncn(CCCN3CCOCC3)c(=O)c21,106.3%
2,C=C(Cl)CN1CCC(C(=O)c2cc(F)ccc2F)CC1,-0.07038%
3,O=C(NCCc1nc(C2CC2)no1)[C@H]1CNC[C@H](C(=O)N2CCCC2)C1,183.5%
4,Cn1cc(CN(Cc2ccccn2)Cc2ccccc2Cl)cn1,107.7%
5,CS(=O)(=O)NCC1CCN(C(=O)Oc2ccccc2)CC1,-10.63%
6,COc1ccc(N2CCN(C(=O)CCn3nccc3C)C(C)C2)cc1 (stereo unspecified),-2.814%
7,CCn1cnnc1CCNCc1c[nH]nc1-c1ccc(F)cc1,-1.595%
8,O=C(CN1CCN(CCO)CC1)NCc1ccc(Cl)s1,-5.807%
9,COc1ccc(CN2C[C@H](O)C[C@H]2c2nc(-c3ccccc3)no2)cc1,10.67%
10,CCCc1cc(NC2CCc3ncnn3C2)n2ncnc2n1 (stereo unspecified),-15.24%
11,O=C(C1CC(=O)N(C2CC2)C1)N1CCN(CCn2cccc2)CC1 (stereo unspecified),-24.19%
12,CCc1nc(N)sc1C(=O)N1CCC(c2cc(O)nc(C)n2)CC1,-4.912%
13,COc1ccccc1CN(Cc1nc(CC(C)C)no1)C1CC1,68.8%
14,Cc1cnccc1N1CCCN(C(=O)CCCS(N)(=O)=O)CC1,5.967%
15,CC(=O)N1CCC2(CC1)CN(C(C)=O)CC21CCNC1=O (stereo unspecified),-37.65%
16,O=C(CCNc1ncccn1)NCCOc1ccc2c(c1)CCC2,1.956%
17,COCCc1noc(CN2CCCc3cccc(OC)c32)n1,0.4274%
18,COc1ccccc1C(=O)Nc1c(F)c(C(=O)NCCC(C)C)nn1C,138.9%
19,Cn1ccnc1-c1nc(NC2CCCC2)ncc1-c1cccc(F)c1,77.55%
20,CS(=O)(=O)NCCc1cccc2cccnc12,-14.96%
21,Cn1cccc1C(=O)NCc1cnc2n1CCN(CC1CCOCC1)C2.O=C(O)C(F)(F)F,19.82%
22,Cc1nc(CN(C)C2CCN(CC3CCOCC3)C2)no1 (stereo unspecified),108.1%

row,SMILES,Percent Effect
1,CCc1nnc2n1CCN(C(=O)CN(C)C1CC1)C2,84.19%
2,Cc1ccc(CNC(=O)CN2C=Nc3ccccc3S2(=O)=O)s1,1.242%
3,CCN1CCC(NC(=O)CN2CCCC2Cn2cncn2)CC1 (stereo unspecified),1.475%
4,C=C(C)CN(CC)C(=O)c1cc(F)ccc1NS(C)(=O)=O,23.28%
5,COCCNC(=O)C1CCCN1S(=O)(=O)c1sc(=O)[nH]c1C (stereo unspecified),-10.99%
6,CO[C@@H]1CCN(c2ncc(F)cn2)[C@H]1Cc1cnn(C)c1,112%
7,Cc1cnn(CC2CCCCN2C(=O)c2cc(C(N)=O)cs2)c1 (stereo unspecified),3.915%
8,CCN1CCCC(C)(C(=O)NCc2nccn2Cc2ccccc2)C1 (stereo unspecified),105.1%
9,CCC(Nc1ccc(CCN2CCCCC2)cc1)C(N)=O (stereo unspecified),104.3%
10,CC(C)CCNc1nnc(C(C)C)s1,-2.433%
11,CC(C)N1CCOC(CC(=O)N2CCCN(Cc3ccncc3)CC2)C1 (stereo unspecified),108.1%
12,O=C(C1CCC1)N1CCN(C(=O)c2cnccn2)[C@H]2CS(=O)(=O)C[C@H]21,-11.57%
13,O=C(O)C(F)(F)F.O=C(O)C(F)(F)F.c1cn2c(n1)CN(CC1CC1)CC(CN1CCOCC1)C2 (stereo unspecified),13.29%
14,NC(=O)C1CCCN1Cc1ccccc1NC(=O)Cc1cccc(F)c1 (stereo unspecified),-5.666%
15,O=C(O)[C@@H]1CN(C(=O)c2ccc(O)cc2)C[C@H]1c1cccc(F)c1,133.5%
16,CN(Cc1c(Cl)ccc2cccnc12)CC(C)(CO)CO,4.13%
17,COc1cc(N2CCC3(CC2)OCC(=O)NC3C)ncn1 (stereo unspecified),115.6%
18,Cc1nc(CN2CCC3(C2)CN(C(=O)c2ccc[nH]2)C3)cs1,122.8%
19,O=C([C@H]1CCCO1)N1CCC2(CCCN(CCOc3ccccc3)C2)C1 (stereo partly specified),105.8%
20,O=S(=O)(Nc1nccs1)c1cc(Cl)cc2c1OCC2,-24.06%
21,CSCCC(=O)NS(=O)(=O)c1ccc2c(c1)OCCO2,2.619%
22,CC(C)C(NC(=O)NCCNc1ccccn1)c1cccs1 (stereo unspecified),-3.383%

row,SMILES,Percent Effect
1,CN(C1CCN(c2ccccn2)CC1)S(=O)(=O)c1cccs1,-12.42%
2,O=C(CCc1c(F)cccc1F)N1CCCCC1Cn1cccn1 (stereo unspecified),126.8%
3,COc1ccc2nnc(CCCC(=O)NCc3cccn3C)n2n1,11.78%
4,CC(C)c1cccc(S(=O)(=O)NCCCN2CCC(O)CC2)c1,-12.32%
5,CCc1ccc(C(=O)N2CCN(Cc3ccc(F)cc3)CC2)s1,-10.91%
6,Cc1nccn1CC1CCCN1S(=O)(=O)Cc1ccon1 (stereo unspecified),0.377%
7,O=C(O)C(=O)O.c1cnc(-c2noc(C3CN(Cc4ccc5c(c4)CCO5)C3)n2)nc1,8.464%
8,CC(NC(=O)CCCC(=O)c1cccs1)c1nnc2n1CCC2 (stereo unspecified),92.19%
9,Cc1nnc(-c2ccc(C(=O)Nc3ccnc(N(C)C)n3)cc2)o1,-7.444%
10,CCN1CC2(CC1=O)CN(Cc1cnn(C)c1)CCN(C(C)=O)C2.O=C(O)C(F)(F)F (stereo unspecified),1.894%
11,CS(=O)(=O)N1C[C@H]2CNC[C@@]2(C(=O)NCCCc2ccccc2)C1,15.21%
12,Cc1ccn(-c2ccc(N3CCN(Cc4ccccn4)CC3)nn2)n1,-3.971%
13,CCc1nnc(CN2CCCC2Cn2cc(C)cn2)o1 (stereo unspecified),107.1%
14,CC(O)CN(C)S(=O)(=O)c1ccc(C#N)cc1F (stereo unspecified),-5.528%
15,CC1CCc2nc(O)c(C(=O)NCc3ccccc3F)cc2C1 (stereo unspecified),-2.667%
16,N#Cc1ccc(NCc2cccnc2N2CCC(C(N)=O)CC2)cn1,11.59%
17,CCc1ccc(C(=O)NC2CCCN(c3ccn(C)n3)C2=O)o1 (stereo unspecified),-13.64%
18,CCO[C@@H]1CO[C@@]2(CCCN(Cc3scnc3C)C2)C1.O=C(O)C(F)(F)F,-0.3895%
19,CC(C)(C)CC(NC(=O)c1nc(=O)[nH][nH]1)c1ccc(F)cc1 (stereo unspecified),-5.789%
20,CCO[C@H]1CO[C@@]2(CCCN(S(=O)(=O)c3ccccc3)C2)C1,-23.06%
21,CN1C(=O)CCC12CCCN(C(=O)c1ccncc1F)C2.O=C(O)C(F)(F)F (stereo unspecified),113.9%
22,Cn1c(C2CC2)nc2c1CCN(CCc1ccccn1)C2,-2.558%
